According to the supplement of paper PMC11732987, “Enantioselective OTUD7B fragment discovery through chemoproteomics screening and high-throughput optimisation” (Communications Chemistry, 2025):

Molecular target: T1, USP22 (UniProt Q9UPT9)
T1 sequence (whole entry): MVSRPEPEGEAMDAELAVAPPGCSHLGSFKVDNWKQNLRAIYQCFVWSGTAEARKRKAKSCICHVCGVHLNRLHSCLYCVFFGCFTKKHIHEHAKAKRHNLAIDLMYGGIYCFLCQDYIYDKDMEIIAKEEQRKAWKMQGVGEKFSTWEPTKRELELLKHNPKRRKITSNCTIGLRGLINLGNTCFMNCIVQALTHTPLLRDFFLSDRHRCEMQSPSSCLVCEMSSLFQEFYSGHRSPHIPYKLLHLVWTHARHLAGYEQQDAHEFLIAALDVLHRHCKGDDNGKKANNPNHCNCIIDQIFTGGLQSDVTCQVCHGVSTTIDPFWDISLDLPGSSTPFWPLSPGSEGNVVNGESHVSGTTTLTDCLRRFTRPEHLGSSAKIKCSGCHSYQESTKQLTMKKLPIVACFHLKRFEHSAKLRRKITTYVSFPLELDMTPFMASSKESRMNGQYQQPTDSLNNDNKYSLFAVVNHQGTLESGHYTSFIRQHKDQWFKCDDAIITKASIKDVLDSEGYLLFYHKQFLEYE
Experiment: log2 ratio of Biotin-Ahx-Ub-VS probe labelling (fragment/DMSO); higher = less target engagement (more negative = stronger competition), active = hit call of the paper (q ≤ 0.05, log2 ratio ≤ -1)
Details: compound concentration: 200 uM; treatment time: 3 h
Procedure: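 Competitive ABPP in HEK293T cell lysate. Lysates were treated with each chloroacetamide fragment at 200 µM for 3 h, then with Biotin-Ahx-Ub-VS (0.5 µM, 1 h), NeutrAvidin-enriched and analysed by diaPASEF LC-MS/MS. Protein LFQ was median-normalised; average log2 ratio is fragment/DMSO from an unpaired t-test (n=3 treated, n=44 DMSO). Hits: q ≤ 0.05, log2 ratio ≤ -1, unique peptides ≥ 2.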

log2 ratio of Biotin-Ahx-Ub-VS probe labelling, inactive:
O=C(CCl)N1CCCC2CCCCC21 (stereo not given) -0.0228
CCN(C(=O)CCl)C1CCCCC1 0.0286
CC(C)n1nccc1NC(=O)CCl 0.134
CNC(=O)C1(NC(=O)CCl)CCCCC1 -0.0396
Cc1cc(CC(C)NC(=O)CCl)n[nH]1 (stereo not given) 0.128
CN(Cc1nc2ccccc2[nH]1)C(=O)CCl.Cl 0.243
CN(C(=O)CCl)c1nc2ccccc2s1 -0.0338
NS(=O)(=O)c1ccc(Cl)c(NC(=O)CCl)c1 -0.46
Cl.Cn1nc2c(c1CNC(=O)CCl)CCCC2 -0.0746
Cc1noc(N2CCN(C(=O)CCl)CC2)n1.Cl 0.0656
O=C(CCl)N1CCc2ccccc2C(O)C1 (stereo not given) -0.345
Cl.O=C(CCl)NC1(c2ncccn2)CCC1 0.221
O=C(CCl)NCCc1cccc2ccccc12 -0.385
O=C(CCl)N1CCN2C(=O)CCC2C1 (stereo not given) -0.0658
Cc1cc(C2CCCN2C(=O)CCl)nn1C.Cl (stereo not given) -0.312
O=C(CCl)N1CC=C(c2c[nH]c3ccccc23)CC1 -0.57
O=C(CCl)N1CCC2(CCC(O)CC2)CC1 -0.145
Cn1cc(CN(Cc2ccc(Cl)cc2)C(=O)CCl)cn1 0.0724
CN1c2ccccc2C(NC(=O)CCl)CS1(=O)=O (stereo not given) -0.303
O=C(CCl)N1CCCCCC1c1ncon1 (stereo not given) -0.0397
Cc1ccc(-c2nnc(C)[nH]2)c(NC(=O)CCl)c1 0.0459
O=C(CCl)NCc1ccc(N2CCOCC2)c(F)c1 -0.359
Cl.O=C(CCl)NCc1ccnc(Oc2ccccc2F)c1 -0.353
O=C(CCl)NC1CCC2(CC1)OCCO2 -0.165
Cl.O=C(CCl)N[C@H]1C[C@@H](n2cccn2)C1 0.044
Cc1ccccc1CN(C)C(=O)CCl -0.0794
CN1C(=O)c2ccc(NC(=O)CCl)cc2C1=O 0.0519
Cc1cc(NC(=O)CCl)n(-c2ccccc2)n1 0.086
COCC1C=CCCN1C(=O)CCl (stereo not given) -0.0428
O=C(CCl)Nc1ccc(Cl)c(F)c1 -0.253
Cl.O=C(CN1CCN(C(=O)CCl)CC1)Nc1ccc(F)cc1 0.179
Cc1ncsc1CCNC(=O)CCl 0.314
O=C(CCl)N1CCC(c2ccn[nH]2)C1 (stereo not given) -0.234
Cc1ccc(CN(C)C(=O)CCl)o1 -0.454
Cl.Cn1c(CNC(=O)CCl)nc2cccnc21 -0.175
O=C(CCl)N(C1CCCC1)C1CCS(=O)(=O)C1 (stereo not given) 0.236
O=C(CCl)N1CCC(=C(F)CO)C1 0.192
O=C(CCl)N1CCCCC12CCOCC2 -0.332
COc1ccc(C2CCCN2C(=O)CCl)c(OC)c1 (stereo not given) -0.361
C#Cc1cccc(NC(=O)CCl)c1 -0.379
